About 83,000 compounds went through this panel and 20% of them were active in at least one assay; those are over-represented in the sample as a whole.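 Interpretation: 100, growth as untreated; towards 0, rising growth inhibition; 0, no net growth; 0 to -100, cell death. Compounds scoring below 10 were considered active.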 Values without a mark were called inactive. Active and inactive are the calls of the source.

Some test systems named below: NCI-H23 lung; NCI-H226 lung; HOP-62 NSCLC; NCI-H460 lung; HOP-92 NSCLC; NCI-H522 lung; A549/ATCC NSCLC; 786-0 renal; COLO 205 colon.
Experiment in all cases: NCI-60 one-dose screen, 48 h (100 = growth as untreated, 0 = no growth, -100 = all killed)
Holding throughout (conditions): 10 µM unless noted

With `CCOC(=O)c1c2ncccc2n2c(=O)n(-c3ccc(Cl)cc3)nnc12`, the growth with NCI-H23 lung was 92.7%; in the assay with NCI-H226 lung, 104%; in the assay with HOP-62 NSCLC it was 71.7%; in the assay with NCI-H460 lung, 69.7%; in the assay with HOP-92 NSCLC, 101%; with NCI-H522 lung, 71.1%. Besides, the growth in the assay with A549/ATCC NSCLC is 81.8%; in the assay with 786-0 renal it was 97.1%; with COLO 205 colon, 109%.

As for `O=C(Nc1ccc(CN2CCOCC2)cc1)c1[nH]ncc1Nc1ncnc2sccc12`, the growth was -3.72% (active) with NCI-H23 lung; 15.5% in the assay with NCI-H226 lung; 20.1% with HOP-62 NSCLC; 3.28% (active) in the assay with NCI-H460 lung; 22.9% with HOP-92 NSCLC; 7.15% (active) with NCI-H522 lung. For the same molecule, the growth in the assay on A549/ATCC NSCLC was 13.6%; with COLO 205 colon it was -34.9% (active).

Consider `CC/C=C\C[C@H](F)C/C=C1/C(=O)C=C[C@@H]1C/C=C\CCCC(=O)O`, for which the growth with NCI-H23 lung is 62.7%; in the assay on NCI-H226 lung, 104%; in the assay on HOP-62 NSCLC, 111%; in the assay on NCI-H460 lung, 50.6%; in the assay on HOP-92 NSCLC, 109%; in the assay on NCI-H522 lung, 31%. In addition, the values for the growth with A549/ATCC NSCLC, in the assay on 786-0 renal and with COLO 205 colon were 68.3%, 82.4% and 48.5%, respectively.

Regarding `OC(c1cccc(C(F)(F)F)c1)c1cnccc1NC1CCCCCC1` (stereo not given), the growth in the assay on NCI-H23 lung was 26.1%; in the assay with NCI-H226 lung, 62.4%; with HOP-62 NSCLC it was 74.4%; in the assay on NCI-H460 lung, -23.9% (active); in the assay with HOP-92 NSCLC it was 5.31% (active); in the assay on NCI-H522 lung it was 58.6%. Further, the growth was 53.8% in the assay on A549/ATCC NSCLC, 56.2% in the assay on 786-0 renal and -76.3% (active) with COLO 205 colon.

`O=C1c2ccccc2-c2nccc3cc(Cl)nc1c23`: the growth in the assay with NCI-H23 lung was -62.3% (active); with NCI-H226 lung, 48.2%; in the assay with HOP-62 NSCLC, 47.6%; in the assay with NCI-H460 lung, 40.2%; with HOP-92 NSCLC it was 21.2%; in the assay with NCI-H522 lung, -75.9% (active). Moreover, the growth with A549/ATCC NSCLC is 73%; with 786-0 renal, 71.1%; in the assay with COLO 205 colon it was 54.7%.

With `COc1cc(NCCCCN=C(N)N)c2ncccc2c1`, the growth in the assay on NCI-H23 lung is 13.9%; in the assay on NCI-H226 lung it was 98.9%; in the assay with HOP-62 NSCLC it was 80.9%; in the assay with NCI-H460 lung it was 104%; with HOP-92 NSCLC, 68.8%; with NCI-H522 lung, -9.41% (active). Moreover, the growth with A549/ATCC NSCLC was 86.8%; in the assay on 786-0 renal, 91.6%; in the assay with COLO 205 colon it was 82.6%.

In the case of `O=C(CCCN1CCOCC1)Nc1ccc(Cn2nnc3c2C(=O)c2nnn(Cc4ccc(NC(=O)CCCN5CCOCC5)cc4)c2C3=O)cc1`, the growth was -6.94% (active) in the assay on NCI-H23 lung; 97.8% in the assay with NCI-H226 lung; 73.9% in the assay with HOP-62 NSCLC; 22.4% with NCI-H460 lung; -20.9% (active) in the assay on HOP-92 NSCLC; -34.9% (active) in the assay on NCI-H522 lung. For the same molecule, the growth is 83.8% in the assay with A549/ATCC NSCLC, 101% in the assay on 786-0 renal and -70.5% (active) in the assay on COLO 205 colon.

For the molecule `O=C1/C(=C/c2ccc(Cl)c(Cl)c2)CN(C(=O)CCN2CCC(=NO)CC2)C/C1=C\c1ccc(Cl)c(Cl)c1`, the growth with NCI-H23 lung was -73.4% (active); in the assay on NCI-H226 lung, -40.6% (active); with HOP-62 NSCLC, -88.2% (active); in the assay with NCI-H460 lung, -66% (active); with HOP-92 NSCLC, -53.2% (active); in the assay on NCI-H522 lung it was -90.4% (active). Besides, the growth in the assay with A549/ATCC NSCLC was -34.6% (active); with 786-0 renal it was -79.6% (active); in the assay with COLO 205 colon, -84.6% (active).

Turning to `CCOc1ccc(Nc2nc(-c3c(C)nc4ncccn34)cs2)cc1`, the growth is 24.2% with NCI-H23 lung; 52.1% in the assay on NCI-H226 lung; 17.9% in the assay on HOP-62 NSCLC; 5.6% (active) in the assay with NCI-H460 lung; 18.2% in the assay with HOP-92 NSCLC; -6.3% (active) in the assay on NCI-H522 lung. In addition, the figures for the growth with A549/ATCC NSCLC, in the assay with 786-0 renal and in the assay with COLO 205 colon were 22.4%, 9.74% (active) and -60.8% (active), respectively.

On to `COC(=O)C12C3C(=O)N(c4ccc(OC)cc4)C(=O)C3C(c3cn(-c4ccccc4)nc3C)N1[C@H](c1cn(-c3ccccc3)nc1C)[C@@H]1C(=O)N(c3ccc(OC)cc3)C(=O)[C@@H]12` (stereo not given in full), for which the growth with NCI-H23 lung is 103%; in the assay on NCI-H226 lung it was 99.7%; in the assay with HOP-62 NSCLC it was 116%; in the assay with NCI-H460 lung it was 99.8%; in the assay with HOP-92 NSCLC, 97.4%; in the assay with NCI-H522 lung, 91.2%. In addition, the growth in the assay on A549/ATCC NSCLC was 100%; in the assay on 786-0 renal it was 102%; with COLO 205 colon it was 112%.

For the molecule `O=C1O[C@H]([C@H](O)CO)C(O)=C1O`, the growth with NCI-H23 lung was 97.7%; in the assay with NCI-H226 lung it was 103%; with HOP-62 NSCLC, 107%; with NCI-H460 lung, 104%; in the assay on HOP-92 NSCLC, 109%; in the assay with NCI-H522 lung, 88.4%. For the same molecule, the values for the growth in the assay on A549/ATCC NSCLC, with 786-0 renal and with COLO 205 colon were 104%, 103% and 107%, respectively.

Take `COc1nc2c(cc1S(=O)(=O)c1ccccc1)CCc1c-2cnn1-c1ccc(Cl)cc1`: the growth in the assay with NCI-H23 lung is 89.5%; with NCI-H226 lung it was 92.1%; in the assay with HOP-62 NSCLC, 86.5%; with NCI-H460 lung, 99.2%; with HOP-92 NSCLC it was 80.3%; with NCI-H522 lung, 81.1%. For the same molecule, the growth with A549/ATCC NSCLC is 95.4%; in the assay with 786-0 renal, 79.5%; in the assay with COLO 205 colon, 118%.

`CCOC(=O)c1nc(Nc2cc(C)[nH]n2)c2ccccc2n1`: the growth was 95.1% with NCI-H23 lung; 81% in the assay on NCI-H226 lung; 103% in the assay with HOP-62 NSCLC; 79.7% in the assay on NCI-H460 lung; 86.3% in the assay with HOP-92 NSCLC; 92.2% with NCI-H522 lung. Further, the growth with A549/ATCC NSCLC was 96.5%; with 786-0 renal, 82.6%; with COLO 205 colon it was 104%.

On to `COc1cccc(-c2nc3sccn3c2-c2ccnc(NCCCNS(=O)(=O)c3ccccc3)c2)c1`, for which the growth is 29.1% in the assay on NCI-H23 lung; 32.6% in the assay with NCI-H226 lung; 62.2% in the assay with HOP-62 NSCLC; 38.3% in the assay on NCI-H460 lung; 42% in the assay on HOP-92 NSCLC; 27.9% in the assay on NCI-H522 lung. Also, the figures for the growth with A549/ATCC NSCLC and in the assay on 786-0 renal were 29% and 59.5%, respectively.

As to `CC[n+]1ccc2c(c1)C(=O)c1nccc3c1c-2nc1ccccc13`, the growth with NCI-H23 lung was -27.9% (active); in the assay with NCI-H226 lung, -67.1% (active); in the assay with HOP-62 NSCLC, -27.6% (active); in the assay with NCI-H460 lung, -82.1% (active); with HOP-92 NSCLC, -11.9% (active); in the assay on NCI-H522 lung, -38% (active). The growth in the assay on A549/ATCC NSCLC is -4.31% (active); in the assay with 786-0 renal it was -14.4% (active); with COLO 205 colon, -23.8% (active).

With `O=C(/C=C\c1ccc2ccccc2n1)c1cc(Cl)ccc1O`, the growth in the assay on NCI-H23 lung was 63.2%; with NCI-H226 lung, 58.7%; in the assay on HOP-62 NSCLC it was 97.8%; in the assay on HOP-92 NSCLC, 52.3%; with NCI-H522 lung it was 94.8%; in the assay with A549/ATCC NSCLC it was 104%. Further, the growth in the assay on 786-0 renal was 75.4%; in the assay with COLO 205 colon, 115%.

As for `Nc1c(C(=O)Nc2ccccc2)sc2nc3c(cc12)CN(CCc1ccccc1)CC3`, the growth with NCI-H23 lung was 84.2%; in the assay with NCI-H226 lung, 89.8%; in the assay with HOP-62 NSCLC, 99.2%; in the assay on NCI-H460 lung it was 100%; in the assay on HOP-92 NSCLC it was 75.5%; in the assay on NCI-H522 lung it was 86.1%. In addition, the growth is 107% with A549/ATCC NSCLC, 101% in the assay with 786-0 renal and 116% in the assay with COLO 205 colon.

As to `CN(C)CCOc1ccc(-c2nc3ccc(-c4nc5ccc(N6CCN(C)CC6)cc5[nH]4)cc3[nH]2)cc1`, the growth was 76.9% in the assay with NCI-H23 lung; 28.7% with NCI-H226 lung; 69.9% in the assay on HOP-62 NSCLC; 56% in the assay on NCI-H460 lung; 61.7% in the assay with HOP-92 NSCLC; 59.9% in the assay on NCI-H522 lung. Further, the growth is 64.4% in the assay on A549/ATCC NSCLC, 86.4% in the assay on 786-0 renal and 44.5% with COLO 205 colon.

On to `C[C@@H]1CC[C@@H]2[C@@H]1[C@H](OC(=O)/C=C/c1ccccc1)[C@]1(C3CCCCC3)C[C@@H](OC(=O)CO)[C@@]2(C)O1`, for which the growth with NCI-H23 lung is 81.9%; with NCI-H226 lung it was 68.2%; in the assay on HOP-62 NSCLC it was 86%; with NCI-H460 lung, 68.3%; in the assay on HOP-92 NSCLC it was 55.3%; in the assay with NCI-H522 lung, 65.9%. Besides, the growth in the assay with A549/ATCC NSCLC is 53.1%; in the assay on 786-0 renal it was 73.2%; in the assay with COLO 205 colon, 80.6%.

As for `O=c1[nH]c(-c2ccccn2)nc2sc3c(c12)CCCCC3`, the growth in the assay with NCI-H23 lung is 56.9%; with NCI-H226 lung, 68.8%; in the assay with HOP-62 NSCLC, 37.8%; in the assay with NCI-H460 lung, 18.8%; in the assay with HOP-92 NSCLC, 68.6%; with NCI-H522 lung it was 20.8%. Besides, the growth was 31.7% with A549/ATCC NSCLC, 60.4% with 786-0 renal and 28% in the assay on COLO 205 colon.

For `CC/C(Cc1ccccc1)=C(/c1ccc(O)cc1)c1ccc(OCCN2CCCC2)cc1`, the growth with NCI-H23 lung is 8.75% (active); with NCI-H226 lung it was 71.2%; in the assay with HOP-62 NSCLC, -22.3% (active); in the assay on NCI-H460 lung, -90.5% (active); in the assay on HOP-92 NSCLC it was -12.8% (active); with NCI-H522 lung, -54.3% (active). Moreover, the growth is -83.6% (active) in the assay on 786-0 renal and -71.8% (active) in the assay with COLO 205 colon.

Source of the values: PubChem BioAssay (NCI).
